Measured values: PubChem BioAssay (NCI)
About 83,000 compounds went through this panel and 20% of them were active in at least one assay; those are over-represented in the sample as a whole.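 The endpoint reported here, percent growth, reads 100 for growth as untreated, 0 for no net growth and -100 for all cells dead.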 The source made the active and inactive calls. The calls were made as follows: active = growth percent below 10; inactive = the rest.

Key:
Assay in all cases: NCI-60 one-dose screen, 48 h (100 = growth as untreated, 0 = no growth, -100 = all killed)
Details in all cases: 10 µM unless noted
[1] = system: HCT-15 colon
[2] = system: HT29 colon
[3] = system: SNB-19 CNS
[4] = system: U251 CNS
[5] = system: PC-3 prostate
[6] = system: SK-MEL-5 melanoma
[7] = system: UACC-62 melanoma
[8] = system: LOX IMVI melanoma
[9] = system: SK-MEL-28 melanoma
[10] = system: SK-MEL-2 melanoma
[11] = system: EKVX NSCLC
[12] = system: SN12C renal
[13] = system: UO-31 renal
[14] = system: TK-10 renal
[15] = system: ACHN renal
[16] = system: CAKI-1 renal
[17] = system: A498 renal
[18] = system: CCRF-CEM leukemia
[19] = system: MOLT-4 leukemia

Measured: growth

COc1cc2c(=O)n(CC3CCCCC3)c3c4cc[nH]c4ncc3c2cc1OC
inactive: [1] 32.1% | [2] 32% | [3] 57.5% | [4] 30.3% | [5] 43.4% | [6] 39.3% | [7] 74.4% | [8] 12.3% | [9] 77.8% | [10] 64% | [11] 63.9% | [12] 25.7% | [13] 23.1% | [14] 49.8% | [15] 26.8% | [16] 37.7% | [18] 39.5% | [19] 49.5%
active: [17] -5.29%

CCCCCCCCCC(=O)Oc1ccc(/C(=C(/C)Cc2cccc(OC)c2)c2ccc(OCCN(C)C)cc2)cc1
inactive: [1] 105% | [2] 109% | [3] 109% | [4] 110% | [5] 110% | [6] 107% | [7] 97.8% | [8] 102% | [9] 114% | [10] 107% | [11] 94.7% | [12] 99.2% | [13] 92.5% | [14] 109% | [15] 110% | [16] 102% | [17] 95.8% | [18] 103% | [19] 115%

COc1cccc(-c2cn3c(ccc4ccccc43)n2)c1
inactive: [1] 21.9% | [2] 20.1% | [3] 38.3% | [4] 38.4% | [5] 34.8% | [7] 34.4% | [8] 31.6% | [9] 60% | [10] 22.1% | [11] 20.8% | [12] 40.2% | [13] 37.2% | [14] 88.8% | [15] 40.1% | [18] 26.6% | [19] 48.7%
active: [6] 9.42% | [17] -3.78%

Nc1c(C(=O)Nc2cccc3c2OCCO3)sc2nc3c(cc12)C(=O)CCC3
inactive: [1] 30.1% | [2] 13.5% | [3] 33.3% | [4] 33% | [5] 33.9% | [6] 24% | [7] 23.5% | [8] 41.8% | [9] 60% | [10] 64.9% | [11] 24.7% | [12] 41.3% | [13] 53% | [14] 73.3% | [15] 55.4% | [18] 16.5% | [19] 57.6%
active: [17] -1.97%

C=C1C(=O)O[C@H]2[C@H]1CC/C(Cn1cc(Cc3c[nH]c4ccccc34)nn1)=C\CC[C@@]1(C)O[C@@H]21
inactive: [3] 65.4% | [4] 37.6% | [5] 38.7% | [6] 24.9% | [7] 38% | [9] 20% | [10] 51.2% | [11] 53.6% | [14] 14.7% | [16] 31.7% | [17] 64.3%
active: [1] -25.9% | [2] 3.04% | [8] -76.2% | [13] -71.1% | [15] -36.1% | [18] -17.1% | [19] -1.1%
